Shown are actives, neighbours in structure and some others; about 19% of the full set was active somewhere.
HT1080 IDH1KD tx: toxicity to HT-1080 IDH1 knockdown cells (counter line) | HT-1080 IDH1 knockdown viability, ATP luminescence, 48 h | Potency, µM (titrated, usually from 46.1 µM), for inactives: at the top dose activity, negative = toxicity, actives largely listed as cytotoxic | 360,000 tested, 2% active;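 also: 0% = DMSO wells and -100% = cell-free medium wells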
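Knockdown cells (IDH1KD HT-1080) received compounds 2 h after plating at 750 cells/well and were kept 48 h at 37 °C in 5% FBS RPMI. A CellTiter-Glo luminescence read gave % activity for curve fitting.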
KB-V1 cytotox: KB-V1 MDR subline cytotoxicity; KB-V1 MDR cells viability, CellTiter-Glo, 72 h; Potency, µM (doses to about 46.1 µM), usual class: cytotoxic; 400,000 tested, 3.4% active; AID 1347076; also: nearly all actives have a fitted effect of over 60% in size
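Following 72 h at 37 degrees C with compound, KB-V1 cell viability was read by CellTiter-Glo luminescence, medium being phenol-red-free DMEM plus 10% FBS; concentration-response parameters came from normalized, curve-fitted qHTS data.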
HT1080-NT tox: kills 2HG-producing HT-1080-NT fibrosarcoma cells; 360,000 tested, 1.6% active; HT-1080-NT fibrosarcoma viability, CellTiter-Glo ATP luminescence, 48 h; Potency, µM (top dose mostly 46.1 µM), without a hit: top-dose activity, negative = less viability, hits mostly cytotoxic;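 also: NT is the 2HG producing partner of a matched IDH1 knockdown line; 0% = DMSO-treated cells and -100% = media-only wells without cells; nearly all actives have a fitted effect of over 55% in size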
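Toxicity toward the 2HG-producing NT line was scored as %Activity, normalised to DMSO and no-cell wells, from CellTiter-Glo luminescence after 48 hours' treatment.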
TDP1 cell noCPT: qHTS for Inhibitors of human tyrosyl-DNA phosphodiesterase 1 (TDP1): qHTS in cells in absence of CPT; DT40 Tdp1-/- hTDP1 cells, no CPT, ATP luminescence, 48 h; Potency, µM (doses to about 46.2 µM), for the others: top-dose activity change, negative = growth inhibition, most hits filed as inhibitors; 420,000 tested, 15% active; AID 686978, 2013; also: nearly all actives have a fitted effect of over 55% in size
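A cellular qHTS used chicken DT40 cells lacking endogenous Tdp1 but carrying stably transfected human TDP1. Compounds were applied without camptothecin, and cell growth kinetics were judged by ATP-dependent luminescence after ≥48 hr.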
KB-3-1 cytotox: kills parental KB-3-1 adenocarcinoma cells. AID 1347075. 400,000 tested, 1.4% active. Potency, µM (series often up to 46.1 µM), actives largely listed as cytotoxic. KB-3-1 viability, CellTiter-Glo ATP luminescence, 72 h; also: nearly all actives have a fitted effect of over 60% in size
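Using CellTiter-Glo luminescence, growth of non-resistant KB-3-1 adenocarcinoma cells is assessed 72 h after pin-tool compound addition at 37 °C. Normalized responses across the concentration series yield fitted curves.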
DT40 TDP1 CPT: growth inhibition of DT40 Tdp1-/-;hTDP1 cells with camptothecin (screen for TDP1 inhibitors); 420,000 tested, 12% active; AID 686979; Potency, µM (titrated, usually from 46.2 µM), for the others: at the top dose activity change, negative = growth inhibition, usual class: inhibitors; chicken DT40 Tdp1-/-;hTDP1 cells + 20 nM CPT, ATP luminescence, 48 h; also: nearly all actives have a fitted effect of over 55% in size
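Cell growth measured by CellTiter-Glo luminescence after a minimum 48 h, 37 C compound exposure with 20 nM CPT in Tdp1-knockout DT40 cells stably expressing hTDP1, seeded 400/well; qHTS titration format.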
The depositor's hits bear a star; i = inactive; u = inconclusive; x = not tested or not shown; [ ] = remark or other dose. Calls follow the shape of the dose curve; as a rule, active = well fitted curve in the direction sought with a large enough effect; inconclusive = small, poorly fitted or top-dose-only effect, or another doubt; inactive = no such curve, though single readings can be large; an effect the other way counts as inactive or inconclusive. Unless noted, % is scaled to controls: 0 for no effect and ±100 for the full control effect; potency is read from the fitted curve at half-maximal effect.

SMILES	HT1080 IDH1KD tx	KB-V1 cytotox	HT1080-NT tox	TDP1 cell noCPT	KB-3-1 cytotox	DT40 TDP1 CPT
CC1(C)Cc2c(C#N)c(NCCO)nc(-c3ccco3)c2CO1	1.2%	u	7.6%	u	i	-21.8%
Cc1ccc(NS(=O)(=O)c2cc(C(=O)Nc3cccc([N+](=O)[O-])c3)ccc2C)cc1	u	14.6µM*	-9.0%	u	i	u
CCCCSc1nnc2c(n1)OC(c1ccc(C)s1)Nc1ccccc1-2 (stereo not drawn)	x	x	x	11.6µM*	x	18.4µM*
CCn1nc(C)c2c(-c3ccccc3)cc(=O)n(C(C)C(=O)NCCC(C)C)c21 (stereo not drawn)	x	i	x	u	i	18.4µM*
O=C(c1cc(S(=O)(=O)N2CCN(c3ccccc3)CC2)ccc1Cl)N1CCCCCCC1	-12.4%	u	-27.5%	14.6µM*	u	u
COC(=O)c1ccc(Cn2nc(C)c(Cl)c2C)o1	9.3%	i	4.7%	-0.1%	i	-10.3%
CCOc1ncccc1C(=O)N1CCN(c2ccc(C(F)(F)F)cn2)CC1	-6.0%	u	10.8%	10.3µM*	i	u
Cc1cccc(CNC(=O)C2CCN(c3nn4cc(-c5ccc(F)cc5)nc4s3)CC2)c1	x	i	x	-29.8%	i	-25.1%
CCOC(=O)C1CCCN(C(=O)c2ccc3[nH]c4c(c3c2)CC(C)CC4)C1 (stereo not drawn)	5.1%	i	7.5%	u	i	-18.9%
COCCNC(=O)C1CCCN(C(=O)c2nc(C)oc2C)CC1 (stereo not drawn)	0.1%	i	20.5%	13.5%	i	4.0%
COc1cc(OC)cc(C(=O)N[C@H](C(=O)NCc2ccco2)C(C)C)c1	-5.6%	i	-2.4%	14.6µM*	u	29.1µM*
COc1ccc(C(=O)/C=C/c2ccc3c(c2)OCCO3)cc1	u	i	u	u	i	u
Cc1cccc(-n2c(SCC(=O)NCc3ccco3)nc3ccccc3c2=O)c1	u	10.3µM*	-22.0%	u	i	10.3µM*
CC(=O)Nc1nc2ccc(S(=O)(=O)N3CCCC3)cc2s1	9.0%	i	5.2%	-17.6%	i	u
CCCCN(C(=O)CSc1nc2ccccc2n1CC)C1CCS(=O)(=O)C1 (stereo not drawn)	3.5%	5.8µM*	7.6%	-17.2%	i	-19.4%
COc1ccccc1NC(=O)C(=O)NCC(c1cccnc1)N1CCc2ccccc2C1 (stereo not drawn)	x	i	x	u	u	u
COc1ccc(-c2cc(C(=O)Nc3c(C)n(C)n(-c4ccccc4)c3=O)c3ccccc3n2)cc1OC	-24.6%	u	u	14.6µM*	i	u
CC(=O)N[C@@H](C(=O)O)C(C)(C)SN=O	x	x	x	-6.5%	x	13.3%
CN(CCOc1ccccc1)C(=O)CNC(=O)c1ccc(C(C)(C)C)cc1	-0.4%	i	-0.7%	u	i	-27.9%
COC(=O)C1=CN(c2ccc(OC)cc2OC)C(N)=C(C#N)C1c1ccccc1F (stereo not drawn)	0.731µM*	u	1.46µM*	0.581µM*	1.46µM*	0.82µM*
COc1ccc(/C=N/Nc2ccc(C(=O)O)cc2)c(OC)c1OC	-1.3%	i	0.0%	14.1%	i	-6.9%
CCn1c(SCC(N)=O)nc2c(c1=O)C1(CCCC1)Cc1ccccc1-2	0.4%	i	3.9%	-11.1%	i	-16.6%
C[C@H](NC(=O)[C@@H]1CCCN1C(=O)[C@@H]1CCCN1C(=O)OC(C)(C)C)c1ccccc1	17.1%	i	23.7%	-6.0%	i	u
O=C1NC(Cc2ccccc2)c2nc3cc(F)c(F)cc3c(=O)n2-c2cc3ccccc3cc21 (stereo not drawn)	u	u	u	18.4µM*	14.6µM*	23.1µM*
COc1ccc(-c2coc3cc4oc(=O)c5ccccc5c4cc23)cc1F	u	u	u	0.651µM*	u	0.82µM*
SMILES	HT1080 IDH1KD tx	KB-V1 cytotox	HT1080-NT tox	TDP1 cell noCPT	KB-3-1 cytotox	DT40 TDP1 CPT
COc1ccc(C)cc1Nc1nc(N)c2cc(OC)c(OC)cc2n1	18.4µM*	u	u	23.1µM*	i	4.61µM*
CCc1ccn2cc(-c3ccc4c(c3)OCO4)nc2c1	13µM*	u	11.6µM*	u	u	6.0%
CC(C)OC(=O)/C=C1\C[C@@H](c2ccccc2C(F)(F)F)O[C@@H](c2ccccc2C(F)(F)F)O1	9.2%	i	18.3%	20.6µM*	u	u
CN(C)S(=O)(=O)c1cccc(C(=O)N2CCc3ccccc32)c1	-4.6%	i	-1.8%	u	i	u
Cc1ncsc1C(=O)N1N=C2/C(=C/c3ccc(N4CCOCC4)cc3)CCCC2C1c1ccc(N2CCOCC2)cc1 (stereo not drawn)	5.5%	i	6.4%	u	i	u
C#CCN(C[C@H]1[C@H](OC(=O)NC2CCCC2)[C@H](OC(=O)NC2CCCC2)C[C@@H](C(=O)OC)[C@H]1C(=O)OC)S(=O)(=O)c1ccc(C)cc1	-2.0%	u	-19.6%	16.4µM*	u	13µM*
Cc1cc(Nc2cccc(Br)c2)c2ccccc2n1	u	u	u	10.3µM*	i	5.8µM*
CCC1(C2CCN(C(=O)c3cc(F)ccc3F)CC2)NC(=O)N(CCc2scnc2C)C1=O (stereo not drawn)	x	x	x	-6.5%	x	9.2%[9.04 µM]
CN(CC(=O)NCCc1ccc(S(N)(=O)=O)cc1)CC(=O)Nc1ccccc1Cl	-1.1%	i	-0.3%	-16.1%	i	-17.8%
CC(C)(CO)CNc1ccn2nccc2n1	-3.4%	i	-10.0%	u	u	13µM*
Clc1cccc(Cc2c(-c3ccco3)nc3ccc(Br)cn23)c1	16.4µM*	i	u	23.1µM*	i	u
CC(C)C[C@@H]1COc2cccc(N3CCC[C@@H]3CO)c2S(=O)(=O)N1	0.2%	i	0.0%	u	i	-5.3%
COc1ccc(N2CCN(C(=O)c3cc4c(s3)-c3ccccc3OC4)CC2)cc1	4.5%	u	16.7%	-20.4%	i	-3.3%
CCN1CCN(c2c(C(=O)c3ccc(OC)cc3)cnc3ccccc23)CC1	-0.3%	i	-1.7%	-17.7%	i	-14.9%
